This passage reports binding signal results from paper PMC7819943, “Rice protein-binding microarrays: a tool to detect cis-acting elements near promoter regions in rice”.

The full ranking holds about 68,000 sequences; the median of “fluorescence intensity (a.u.)” is about 9,100, and the highest 2% start at about 16,000. Shown is part of a subset that was picked to be rich in the highest values.

Chain of OsWRKY34 (Q0JBA9 entry or part of it): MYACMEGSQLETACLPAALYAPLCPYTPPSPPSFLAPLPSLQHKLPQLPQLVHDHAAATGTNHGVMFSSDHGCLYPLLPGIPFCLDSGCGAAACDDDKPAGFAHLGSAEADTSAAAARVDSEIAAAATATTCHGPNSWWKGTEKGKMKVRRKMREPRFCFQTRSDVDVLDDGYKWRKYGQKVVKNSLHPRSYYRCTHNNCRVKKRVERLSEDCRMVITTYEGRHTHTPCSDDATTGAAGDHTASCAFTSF

This assay concerns the target OsWRKY34 (Oryza sativa, UniProt Q0JBA9 1-250). The assay is described as follows: protein-binding microarray (RPBM); PBS, 2% BSA, 51.3 ng/ul salmon testes DNA, 50 uM zinc acetate, 200 nM TF, 25 C, 1 h; high values mean tight binding. The conditions noted are these: protein: recombinant; tags: N-terminal polyhistidine and DsRed monomer fusion (pET32a); label: CyDye5-dUTP incorporated in the synthesized complementary strand; 3' TTTTT single-stranded linker to array surface; dsDNA, one strand shown. The method, boiled down:
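For the binding signal, per-feature fluorescence intensity was read in arbitrary units on an Axon 4000B scanner. Before scanning, a 2% BSA-blocked custom Agilent array made double-stranded with Cy5-dUTP was washed after 1 h at 25 °C with 200 nM protein and 50 µM zinc acetate. The proteins were Ni–NTA-purified transcription factors with N-terminal polyhistidine and DsRed fusions, expressed in E. coli BL21-CodonPlus.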
On to “TACTTGGTGCAGTGTTGAGCCTTGTTTTACAATAAATTTTCGGAGTCACCTAGTGCAG”, for which the binding signal is 8100 fluorescence intensity (a.u.).
For “GGCCATCATCATTTGTTCCTCATCTTACTCTAGCTTCTCCCGGAGTCACCTAGTGCAG”, the binding signal is 9470 fluorescence intensity (a.u.).
Consider “TTTTACCAACTTTCTTAATACTCGTGTCCACCTAAAAAATCGGAGTCACCTAGTGCAG”, for which the binding signal is 8440 fluorescence intensity (a.u.).
Turning to “AAATTATAACGAGGGGTGAGGGGCTAAGAACCTATTTTCGCGGAGTCACCTAGTGCAG”, the binding signal was 9700 fluorescence intensity (a.u.).
On to “TAGCTAGCTCTTGTACAGGTTTCCTCACCTGCTGTATCGACGGAGTCACCTAGTGCAG”, for which the binding signal is 8060 fluorescence intensity (a.u.).
The figure for “TGTGGATGATGGTATTTTTTTTCCTTTTTCCTAGTTACGACGGAGTCACCTAGTGCAG” is 9100 fluorescence intensity (a.u.); for “GAATTGTTGACCACGTGTTTCTGTTTGGACTCCTTTTTTTCGGAGTCACCTAGTGCAG” it is 16400 fluorescence intensity (a.u.).
Turning to “TATATCTCGTGGTTTGTGGGTTCTTTTCACTTGTTCAGTGCGGAGTCACCTAGTGCAG”, the binding signal is 14000 fluorescence intensity (a.u.).
For the sequence “TGGGTGGTGTTGGTTTTGCATGGTAGACGCGGGGTCCGATCGGAGTCACCTAGTGCAG”, the binding signal is 18400 fluorescence intensity (a.u.).
Consider “GACTGGGAGGATGAGGGGTGGGTGGGTGTGGCTGCTTCTGCGGAGTCACCTAGTGCAG”, for which the binding signal was 19100 fluorescence intensity (a.u.).
“CTGCCACGTCACATTTGCCGCCCTCTGGGAGGGCGATTTTCGGAGTCACCTAGTGCAG”: the binding signal was 8580 fluorescence intensity (a.u.).
For “TTCTCCTATCTTCAACATTTGCTTTGTTACGTTTTTGACTCGGAGTCACCTAGTGCAG”, the binding signal was 9560 fluorescence intensity (a.u.).
“TGCCGCTGCCGCCGTGTGCCCGAGCGAGCCCACGCCCACACGGAGTCACCTAGTGCAG”: the binding signal was 8340 fluorescence intensity (a.u.).
Consider “AGTAGCAGCAGCAGCAGCAGGCAGGAGGGAGTGGGTTTGTCGGAGTCACCTAGTGCAG”, for which the binding signal is 9600 fluorescence intensity (a.u.).
In the case of “ACAGTACGCTACTATTCATACGCTAAATTTGTCTTTTTTACGGAGTCACCTAGTGCAG”, the binding signal is 9830 fluorescence intensity (a.u.).
For the sequence “TTCCGTTTCTGTTCCGTTTGGTTTTTCCTTGTTCTTTCGGCGGAGTCACCTAGTGCAG”, the binding signal was 12900 fluorescence intensity (a.u.).
“ATTGAAACATGATCCGAGTCATAGCCTGACTGGAATTCTTCGGAGTCACCTAGTGCAG”: the binding signal is 9120 fluorescence intensity (a.u.).
With “TTTTTAGTACATGTTTGACCGTTCGTCTTATTCAAAAAATCGGAGTCACCTAGTGCAG”, the binding signal was 10700 fluorescence intensity (a.u.).
On to “TATATTGTCTGTTTTCTCTTGAATCTTTCCTATCCAGTAGCGGAGTCACCTAGTGCAG”, for which the binding signal was 8490 fluorescence intensity (a.u.).
Then “GGTCGCCGGATCGCGGGAGGGAGGGAGGGAGGGAGGGAGGCGGAGTCACCTAGTGCAG”, with 14100 fluorescence intensity (a.u.).
Then “ACATGTAAACTGTGCAATTGATTTTTTTTGTCCACATTTACGGAGTCACCTAGTGCAG”, with 10400 fluorescence intensity (a.u.); and “TTGGGAGGGTTTTTCACGTTAAATCTCGTGTCTTCTGTAACGGAGTCACCTAGTGCAG”, with 29500 fluorescence intensity (a.u.); and “CTGTATTCATTAGGGTGGGACTGTATACTATAGTTATTATCGGAGTCACCTAGTGCAG”, with 15700 fluorescence intensity (a.u.).
As for “AAGGTTGGCATGACAATTCTCACTACTTGGACTAACAGTTCGGAGTCACCTAGTGCAG”, the binding signal was 8310 fluorescence intensity (a.u.).
Take “ACTCCCTCCGTTTCACAATGTAAGTCATTCTAGCATTTCCCGGAGTCACCTAGTGCAG”: the binding signal was 9500 fluorescence intensity (a.u.).
With “AGGTGTAATAGTATTTTGTTGTCTAATTGGTTTTGATTGTCGGAGTCACCTAGTGCAG”, the binding signal was 11400 fluorescence intensity (a.u.).
In the case of “AAGCAGCAAAAGTCACACATACACTCTCTCTGCTACTACTCGGAGTCACCTAGTGCAG”, the binding signal was 8160 fluorescence intensity (a.u.).
As for “ACACTTTGACTCTTTGATTTAGTAAGCTCGAGTTTATTTTCGGAGTCACCTAGTGCAG”, the binding signal is 9030 fluorescence intensity (a.u.).
On to “CCGCCGGCCGCCGTCCTCGCCATCTCCGCCGGCCGCCGTCCGGAGTCACCTAGTGCAG”, for which the binding signal was 8440 fluorescence intensity (a.u.).
Turning to “CGTAGGTAAGTAGGGTTATTATAGTTATTTGTGTATATATCGGAGTCACCTAGTGCAG”, the binding signal is 9300 fluorescence intensity (a.u.).
Consider “AGTCGCAGTGGTTTTGGTTGGTTGGTTGATTACATTTTGACGGAGTCACCTAGTGCAG”, for which the binding signal was 20000 fluorescence intensity (a.u.).
For the sequence “GGGTCGGTTTCTCTCTTGCTGTCTTCTCGATCGATCGATGCGGAGTCACCTAGTGCAG”, the binding signal was 20200 fluorescence intensity (a.u.).
Take “GTGCTCGATGCTCGATGCCCTCCTTTTCCGCCATCTTTTTCGGAGTCACCTAGTGCAG”: the binding signal is 10200 fluorescence intensity (a.u.).
The figure for “ATCACCTTGCTCGATCGCCTCCGTTGTTTTGCACTAAATTCGGAGTCACCTAGTGCAG” is 8620 fluorescence intensity (a.u.); for “GGCGGCGGCGGCGGGGCGGCGTGGCGCCGAGGGAGGGGAACGGAGTCACCTAGTGCAG” it is 12500 fluorescence intensity (a.u.).
With “CTTCTGCTTGGTGTGTTGTGTGTTTTACCTTGAGTTATCTCGGAGTCACCTAGTGCAG”, the binding signal was 8480 fluorescence intensity (a.u.).
In the case of “ACTGGTTTTACACATTATGTGGGCTAACTTAATACTCCTTCGGAGTCACCTAGTGCAG”, the binding signal was 8040 fluorescence intensity (a.u.).
Then “ACTGAGTACTGTTCGGTTGGGTCTGGCATCGGATGTTTCCCGGAGTCACCTAGTGCAG”, with 8340 fluorescence intensity (a.u.).
With “AGATAGTGGTGGTGGTCTGTGCATCGTTGACTTGATCATGCGGAGTCACCTAGTGCAG”, the binding signal was 10900 fluorescence intensity (a.u.).
Consider “GCTCCGTGGCACTATTTTTTTTTTACCGCGAATCCTCCAACGGAGTCACCTAGTGCAG”, for which the binding signal was 9550 fluorescence intensity (a.u.).
Consider “GCTGTTATTGGTTGCTCCTCGCGGTCTCCTTTTTTGGTGACGGAGTCACCTAGTGCAG”, for which the binding signal was 10800 fluorescence intensity (a.u.).
Turning to “GCCGCATGGTGGTGCTGGTTGGGGTGGTGGTGGTGGCGGCCGGAGTCACCTAGTGCAG”, the binding signal is 14800 fluorescence intensity (a.u.).
With “CAGCAGCAGTGGTGGTGGTGGTTTTGGTAGTGGCTGGGAGCGGAGTCACCTAGTGCAG”, the binding signal was 9780 fluorescence intensity (a.u.).
Take “ACACCATTGACTTTTTAGCATATGTTTAACCGTTTGTCTTCGGAGTCACCTAGTGCAG”: the binding signal was 13900 fluorescence intensity (a.u.).
“GTGTTCATTGCTAGTTGCATTGTGGTTTTCTAGTTAATTACGGAGTCACCTAGTGCAG”: the binding signal is 9000 fluorescence intensity (a.u.).
On to “TTCTCTCTCTATCTCTCATTTATATATTTAATATATTTGTCGGAGTCACCTAGTGCAG”, for which the binding signal was 9250 fluorescence intensity (a.u.).
Take “TGTGGATGGCGGGGCGAGGCGGAATGGGGCGAATGCGGCGCGGAGTCACCTAGTGCAG”: the binding signal was 8240 fluorescence intensity (a.u.).
On to “GGGAGAGGTGGAGACCAGGAGGTGGGGTGGCGGAGGTCATCGGAGTCACCTAGTGCAG”, for which the binding signal is 14300 fluorescence intensity (a.u.).
The figure for “TTTCTCCGTCGTCTTCCTCTACTGGTTCTATGTCTTCTCACGGAGTCACCTAGTGCAG” is 18800 fluorescence intensity (a.u.); for “GTCATACCACCTTACTTTTTACGTTTGAATCACCATTCTACGGAGTCACCTAGTGCAG” it is 10900 fluorescence intensity (a.u.).
Turning to “ATTTTGACTTTTTGGTTGCGCTATTTGATTACTCGTCTTACGGAGTCACCTAGTGCAG”, the binding signal is 19400 fluorescence intensity (a.u.).
In the case of “TTCTTATTTGCAAGTATACTGTTTTGCTTTTCTCTCTAATCGGAGTCACCTAGTGCAG”, the binding signal is 9690 fluorescence intensity (a.u.).
“TTTTCTTTTTCAATGTATGATTCTGTTGACTTTTCAGATACGGAGTCACCTAGTGCAG”: the binding signal was 11600 fluorescence intensity (a.u.).
Regarding “AAACAGAGGTTTTTCTCCTGTACATGTGTCCCATGCCAACCGGAGTCACCTAGTGCAG”, the binding signal was 9880 fluorescence intensity (a.u.).
